Laboratory results reported in PubChem BioAssay (Tox21).
“And” between values parts separate entries of the source, which are not always exact repeats. Equal entries are not always repeated. Records with an inconclusive call do not appear. A call without a number means that no potency is given here. A structure can be active in one record and inactive in another. The source made the active and inactive calls. Unless noted, calls come from the whole dose curve; as a rule, active = well fitted curve in the direction sought with a large enough effect in the repeat runs; inconclusive = weak or mixed curves; inactive = no such curve, though single readings can be large; an effect the other way counts as inactive or inconclusive.

Legend:
[1] = biological target: Progesterone receptor (Homo sapiens) (UniProt P06401); experiment: qHTS assay to identify small molecule agonists of the progesterone receptor (PR) signaling pathway (AID 1346784; calls by dose curve; note: nearly all actives have a fitted effect of over 30% in size); details: PR-UAS-bla HEK293T, beta-lactamase FRET ratio, 16 h; series mostly up to 92.4 µM
Chain of Progesterone receptor (Homo sapiens) (P06401 whole entry, looked up): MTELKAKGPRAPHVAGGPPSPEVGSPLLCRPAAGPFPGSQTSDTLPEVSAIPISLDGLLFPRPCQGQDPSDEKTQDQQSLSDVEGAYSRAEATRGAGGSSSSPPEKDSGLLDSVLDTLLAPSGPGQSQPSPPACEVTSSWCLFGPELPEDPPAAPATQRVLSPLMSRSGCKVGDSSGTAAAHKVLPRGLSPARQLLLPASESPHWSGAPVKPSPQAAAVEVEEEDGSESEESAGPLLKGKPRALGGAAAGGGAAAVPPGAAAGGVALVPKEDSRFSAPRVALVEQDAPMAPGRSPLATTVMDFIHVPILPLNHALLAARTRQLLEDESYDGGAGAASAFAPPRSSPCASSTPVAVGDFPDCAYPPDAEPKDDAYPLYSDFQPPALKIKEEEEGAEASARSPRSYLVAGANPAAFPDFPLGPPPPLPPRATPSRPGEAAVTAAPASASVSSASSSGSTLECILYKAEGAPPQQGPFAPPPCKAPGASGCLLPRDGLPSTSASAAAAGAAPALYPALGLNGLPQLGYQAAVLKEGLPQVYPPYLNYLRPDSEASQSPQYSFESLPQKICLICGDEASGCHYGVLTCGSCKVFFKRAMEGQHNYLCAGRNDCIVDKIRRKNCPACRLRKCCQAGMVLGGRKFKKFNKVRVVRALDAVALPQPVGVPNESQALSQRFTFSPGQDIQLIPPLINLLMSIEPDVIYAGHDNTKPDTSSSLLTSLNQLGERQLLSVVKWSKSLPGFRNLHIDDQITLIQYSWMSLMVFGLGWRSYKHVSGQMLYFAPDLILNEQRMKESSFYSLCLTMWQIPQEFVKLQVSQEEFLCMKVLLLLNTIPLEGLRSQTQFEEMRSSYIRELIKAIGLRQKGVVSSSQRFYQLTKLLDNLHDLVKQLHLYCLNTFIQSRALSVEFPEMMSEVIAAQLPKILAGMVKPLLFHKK
Outline: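 Using charcoal-stripped serum (2%) to limit endogenous steroids, PR-UAS-bla HEK 293T cells received compounds for 16 hr at 37C after 6 hr plating; beta-lactamase FRET fluorescence was recorded following 2 hr substrate loading at room temperature.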

[2] = biological target: Progesterone receptor (Homo sapiens) (UniProt P06401); experiment: qHTS assay to identify small molecule antagonists of the progesterone receptor (PR) signaling pathway (AID 1346795; active = well fitted inhibition curve with a large enough effect in the signal ratio in the repeat runs, not every such curve was filed as active; the % refers to the signal ratio; note: potency is the fitted concentration of half-maximal effect); details: PR-UAS-bla HEK293T, beta-lactamase FRET ratio, 16 h; series mostly up to 92.4 µM
Outline: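 Inhibition of R5020-induced (1 nM final) beta-lactamase reporter signal in PR-UAS-bla HEK293T cells was scored by FRET fluorescence after overnight (16 hr) compound treatment.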

[3] = qHTS assay to identify small molecule antagonists of the progesterone receptor (PR) signaling pathway - cell viability counter screen (AID 1346798); details: PR-UAS-bla HEK293T viability, CellTiter-Glo luminescence, 16 h; series mostly up to 92.4 µM; note: nearly all actives have a fitted effect of over 50% in size
Outline: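 ATP content as viability readout: CellTiter-Glo luminescence, 30 min room temperature, in PR-UAS-bla HEK293T cells after 16 hr compound/R5020 treatment at 37C and 5% CO2.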

[4] = qHTS assay to identify small molecule agonists of the progesterone receptor (PR) signaling pathway - cell viability counter screen (AID 1346799; calls by dose curve; note: nearly all actives have a fitted effect of over 45% in size); details: PR-UAS-bla HEK293T viability, CellTiter-Glo luminescence, 16 h; series mostly up to 92.4 µM
Outline: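 Cytotoxicity in PR-bla HEK293T cells: 16 h compound, 37C; CellTiter-Glo added post-FRET read; luminescence after 30 min RT.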

[5] = qHTS assay to identify small molecule agonists of the TGF-beta/Smad signaling pathway - cell viability counter screen (AID 1346829); details: SBE-bla HEK293T viability, CellTiter-Glo luminescence, 5 h; series mostly up to 76.8 µM; note: top concentration of the series differs between compounds; nearly all actives have a fitted effect of over 45% in size
Outline: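 After overnight seating at 37 C and 5% CO2, reporter cells got compounds for 5 hr and FRET substrate for 2 hr; cell viability then came from CellTiter-Glo luminescence.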

[6] = qHTS assay to identify small molecule agonists of the TGF-beta/Smad signaling pathway (AID 1346859; active = well fitted activation curve with a large enough effect in the signal ratio in the repeat runs, not every such curve was filed as active; the % refers to the signal ratio); details: SBE-bla HEK293T, TGF-beta/Smad beta-lactamase reporter, 5 h; series mostly up to 76.8 µM
Outline: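 Stable Smad binding element-beta-lactamase HEK 293T cells; 5 hr compound exposure at 37 C under 5% CO2; 2 hr room-temperature substrate step; fluorescence excited at 405 nm, collected at 460 nm and 530 nm.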

[7] = biological target: Thyrotropin-releasing hormone receptor (Homo sapiens) (UniProt P34981); experiment: qHTS assay to identify small molecule antagonists of the thyrotropin-releasing hormone receptor (TRHR) signaling pathway (AID 1346877; active = well fitted inhibition curve with a large enough effect in the repeat runs, not every such curve was filed as active); details: TRHR-HEK293, TRH-induced calcium fluorescence, antagonist mode; series mostly up to 51.3 µM
Chain of Thyrotropin-releasing hormone receptor (Homo sapiens) (P34981 whole entry, looked up): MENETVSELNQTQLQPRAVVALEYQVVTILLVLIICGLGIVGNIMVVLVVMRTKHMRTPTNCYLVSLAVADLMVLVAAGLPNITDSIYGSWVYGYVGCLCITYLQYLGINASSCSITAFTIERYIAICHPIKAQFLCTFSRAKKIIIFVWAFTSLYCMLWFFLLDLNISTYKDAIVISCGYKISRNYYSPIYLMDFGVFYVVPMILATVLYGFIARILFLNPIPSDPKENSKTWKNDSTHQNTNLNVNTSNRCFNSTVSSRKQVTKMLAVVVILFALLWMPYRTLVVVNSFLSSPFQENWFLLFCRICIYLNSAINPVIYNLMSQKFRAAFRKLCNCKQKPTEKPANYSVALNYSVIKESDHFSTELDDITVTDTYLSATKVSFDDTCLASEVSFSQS
Outline: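 Antagonist mode: after a 5 min room-temperature compound exposure, cells were stimulated with 1 nM (final) TRH. Dye-loaded TRHR-HEK293 cells were used, and calcium-dependent fluorescence was followed for 3 min, with 15-point titrations run in triplicate.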

[8] = biological target: Thyrotropin-releasing hormone receptor (Homo sapiens) (UniProt P34981); experiment: qHTS assay to identify small molecule agonists of the thyrotropin-releasing hormone receptor (TRHR) signaling pathway (AID 1346891; calls by dose curve;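 note: HEK293 cells expressing TRHR with calcium dye readout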); details: TRHR-HEK293 calcium fluorescence, agonist mode; series mostly up to 57.6 µM
Outline: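 In 1536-format, 1500 TRHR-Hek293 cells per well grew 18 h, took up calcium dye for 2 h at 37 °C, received compound, and were read kinetically; 15-point titrations, triplicates.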

[9] = qHTS assay to identify small molecule antagonists of the TGF-beta/Smad signaling pathway - cell viability counter screen (AID 1346824); details: SBE-bla HEK293T viability, CellTiter-Glo luminescence; series mostly up to 76.8 µM; note: nearly all actives have a fitted effect of over 50% in size
Outline: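 SBE-bla HEK 293T cells, incubated overnight, then compound plus 0.25 ng/mL TGF-beta1 (stock added) for 5 hr at 37 C. Viability was read in the same wells by CellTiter-Glo luminescence after 30 min at room temperature.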

[10] = Human pregnane X receptor (PXR) small molecule agonists, qHTS cell viability counter screen (AID 1346977); details: PXR-Luc HepG2 viability, CellTiter-Fluor, 24 h; series mostly up to 92.4 µM; note: nearly all actives have a fitted effect of over 50% in size; note: potency is the fitted concentration of half-maximal effect
Outline: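 Readout is CellTiter-Fluor fluorescence from PXR-Luc HepG2 cells. Plated cells rested 5hr, then were treated with compounds for 24hr at 37C and 5% CO2, with reagent present during the last hour.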

Row | SMILES | Potency [1] | Potency [2] | Potency [3] | Potency [4] | Potency [5] | outcome [6] | outcome [7] | Potency [8] | Potency [9] | Potency [10]
1 | CC1=NN(c2ccccc2)C(=O)C1 | inactive | inactive | inactive | inactive | inactive | inactive | inactive | inactive | – | –
2 | C=CC(=O)NC(C)(C)CS(=O)(=O)O | inactive | inactive | inactive | inactive | inactive | inactive | – | – | inactive | inactive
3 | CCCCOCCOCCOC(C)=O | inactive | inactive | inactive | inactive | inactive | inactive | inactive | inactive | inactive | inactive
4 | COc1ccccc1NC(=O)CC(C)=O | inactive | inactive | inactive | – | inactive | inactive | inactive | inactive | inactive | –
5 | CC(=O)Oc1ccccc1C(=O)O | inactive | inactive | inactive | – | inactive | inactive | – | – | inactive | –
6 | CC(=O)/C=C/C1=C(C)CCCC1(C)C | inactive | inactive | inactive | – | inactive | inactive | inactive | inactive | inactive | inactive
7 | CCOC(=O)C(C)(C)Oc1ccc(Cl)cc1 | inactive | inactive | inactive | – | inactive | inactive | inactive | inactive | inactive | inactive
8 | COc1ccc(C(=O)c2ccccc2)c(O)c1 | inactive | 30.1 µM (active) | inactive | inactive | inactive | inactive | inactive | inactive | inactive | –
9 | COC1=CC(=O)C[C@@H](C)[C@]12Oc1c(Cl)c(OC)cc(OC)c1C2=O | inactive | 27.1 µM (active) and 30.6 µM (active) | inactive | inactive | inactive | inactive | inactive | inactive | – | –
10 | CCc1cc(C(N)=S)ccn1 | inactive | inactive | inactive | inactive | inactive | inactive | inactive | inactive | – | inactive
11 | COc1ccccc1O | inactive | inactive | inactive | – | inactive | inactive | inactive | inactive | inactive | –
12 | CCCCCCCCOc1ccc(C(=O)c2ccccc2)c(O)c1 | inactive | inactive | inactive | inactive | inactive | inactive | inactive | inactive | inactive | inactive
13 | NC(=O)N/N=C/c1ccc([N+](=O)[O-])o1 | inactive | inactive | inactive | inactive | inactive | inactive | inactive | inactive | – | inactive and 27.3 µM (active) and 26.6 µM (active)
14 | CN(C)C=O | inactive | inactive | inactive | inactive | inactive | inactive | inactive | inactive | inactive | inactive
15 | COCCOCCOC | inactive | inactive | inactive | inactive | inactive | inactive | inactive | inactive | – | inactive
16 | Cc1cccc2ccccc12 | inactive | inactive | inactive | – | inactive | inactive | inactive | inactive | inactive | –
17 | O=c1cc[nH]c(=O)[nH]1 | inactive | inactive | inactive | – | inactive | inactive | inactive | inactive | inactive | inactive
18 | COc1cc(O)c(C(=O)c2ccccc2)cc1S(=O)(=O)O | inactive | inactive | inactive | inactive | inactive | inactive | inactive | inactive | – | inactive
19 | c1ccc2[nH]c(-c3cscn3)nc2c1 | inactive | inactive | inactive | inactive | inactive | inactive | inactive | inactive | – | inactive
